# Experimental data: the supplement of paper PMC7411640
# Structures can show the parent of a compound that is named as a salt.
# System: MDA-MB-468
# Assay: phospho-S6 immunofluorescence (DAPI-normalised), per-plate z-score; higher = higher phospho-S6 signal (less pathway suppression)
# Details: co-treatment: GDC0941 450 nM; 24 h
# Experimental: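 GPCR-targeted compound library (MedChemExpress HY-L006) tested on MDA-MB-468 PTEN-null TNBC cells in 384-well plates at 0.1, 1 or 10 uM, combined with vehicle, GDC0941 450 nM or lapatinib 1 uM, for 24 h. Phospho-S6 (S240/244) immunofluorescence normalised to DAPI and expressed as a per-plate z-score; values are the mean of biological triplicates.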
row,Compound,phospho-S6 immunofluorescence (z-score)
1,C[C@@H]1CN(Cc2ccc(F)cc2)CCN1C(=O)COc1ccc(Cl)cc1NC(N)=O (compound 10 µM),-3.5
2,CCCC(C)(C)c1ccc2c(c1)OC(C)(C)[C@@H]1CC=C(C)C[C@@H]21 (compound 10 µM),2.38
3,O=c1[nH]c2ccccc2n1CCCN1CCC(n2c(=O)[nH]c3cc(Cl)ccc32)CC1 [Domperidone] (compound 10 µM),0.19
4,O=C(O[C@H]1C[C@H]2CC[C@@H](C1)[N+]21CCCC1)C(O)(c1ccccc1)c1ccccc1 [Trospium (chloride)] (compound 10 µM),-0.76
5,O=C1Nc2ccccc2C2(CCN(CCc3ccc(C(F)(F)F)cc3)CC2)O1 (compound 10 µM),-3.3
6,CC(C)C[C@H](NC(=O)[C@H](Cc1ccccc1)NC(=O)CNC(=O)[C@@H](C)NC(=O)[C@@H](N)Cc1ccc(O)cc1)C(=O)O [[D-Ala2]leucine-enkephalin] (compound 10 µM),-0.29
7,Oc1ccc2c3c1O[C@H]1c4[nH]c5ccccc5c4C[C@@]4(O)[C@@H](C2)N(CC2CC2)CC[C@]314 [Naltrindole (hydrochloride)] (compound 10 µM),-1.12
8,Cc1cccc(C)c1NC1=NCCCS1 [Xylazine (hydrochloride)] (compound 10 µM),0.73
9,CC(C)(C)NCC(O)c1ccc(O)cc1Cl (stereo unspecified) (compound 10 µM),0.77
10,CN1CCC(c2c[nH]c3ccc(O)cc23)CC1 (compound 10 µM),0.22
11,CN1[C@@H]2CC[C@H]1C[C@@H](OC(=O)C(CO)c1ccccc1)C2 (stereo partly specified) [Atropine (sulfate monohydrate)] (compound 10 µM),-1.09
12,COC(=O)C1=CCCN(C)C1 [Arecoline (hydrobromide)] (compound 10 µM),0.22
13,CSCC[C@H](NC(=O)[C@H](Cc1ccccc1)NC(=O)CNC(=O)CNC(=O)[C@@H](N)Cc1ccc(O)cc1)C(=O)O (compound 10 µM),-0.41
14,CN1[C@@H]2CC[C@H]1C[C@@H](OC(=O)[C@H](CO)c1ccccc1)C2 [L-Hyoscyamine] (compound 10 µM),0.17
15,CCC1(c2cccc(O)c2)CCCCN(C)C1 (stereo unspecified) [Meptazinol (hydrochloride)] (compound 10 µM),0.48
16,O=C(O[C@H]1CN2CCC1CC2)N(Cc1cc(F)c(F)c(F)c1)c1cccc(F)c1 [Tarafenacin (D-tartrate)] (compound 10 µM),0.34
17,Cc1cccc([C@H](C)c2c[nH]cn2)c1C [Dexmedetomidine (hydrochloride)] (compound 10 µM),0.32
18,CCC(COC(=O)c1cc(OC)c(OC)c(OC)c1)(c1ccccc1)N(C)C (stereo unspecified) [Trimebutine (maleate)] (compound 10 µM),1.12
19,CN1CCC2=C(C1)c1ccccc1Cc1ccccc12 [Setiptiline (maleate)] (compound 10 µM),-0.68
20,"Cc1c(C(=O)c2cccc3ccccc23)c2cccc3c2n1[C@H](CN1CCOCC1)CO3 [WIN 55,212-2 (Mesylate)] (compound 10 µM)",-2.24
21,COc1cc2c3c(c1OC)-c1ccccc1C[C@H]3N(C)CC2 [Nuciferine] (compound 10 µM),0.21
22,CN(C)CCN(C)CCc1ccc(Cl)c(Cl)c1 [BD-1047 (dihydrobromide)] (compound 10 µM),0.39
23,CN(C)C(=O)Oc1cc(OC(=O)N(C)C)cc(C(O)CNC(C)(C)C)c1 (stereo unspecified) [Bambuterol (hydrochloride)] (compound 10 µM),-0.5

# Same assay, conditions: co-treatment: lapatinib 1 uM; 24 h
row,Compound,phospho-S6 immunofluorescence (z-score)
1,C[C@@H]1CN(Cc2ccc(F)cc2)CCN1C(=O)COc1ccc(Cl)cc1NC(N)=O (compound 10 µM),-6.96
2,CCCC(C)(C)c1ccc2c(c1)OC(C)(C)[C@@H]1CC=C(C)C[C@@H]21 (compound 10 µM),1.8
3,O=c1[nH]c2ccccc2n1CCCN1CCC(n2c(=O)[nH]c3cc(Cl)ccc32)CC1 [Domperidone] (compound 10 µM),0.25
4,O=C(O[C@H]1C[C@H]2CC[C@@H](C1)[N+]21CCCC1)C(O)(c1ccccc1)c1ccccc1 [Trospium (chloride)] (compound 10 µM),0.26
5,O=C1Nc2ccccc2C2(CCN(CCc3ccc(C(F)(F)F)cc3)CC2)O1 (compound 10 µM),-4.41
6,CC(C)C[C@H](NC(=O)[C@H](Cc1ccccc1)NC(=O)CNC(=O)[C@@H](C)NC(=O)[C@@H](N)Cc1ccc(O)cc1)C(=O)O [[D-Ala2]leucine-enkephalin] (compound 10 µM),0.01
7,Oc1ccc2c3c1O[C@H]1c4[nH]c5ccccc5c4C[C@@]4(O)[C@@H](C2)N(CC2CC2)CC[C@]314 [Naltrindole (hydrochloride)] (compound 10 µM),-5.41
8,Cc1cccc(C)c1NC1=NCCCS1 [Xylazine (hydrochloride)] (compound 10 µM),0.79
9,CC(C)(C)NCC(O)c1ccc(O)cc1Cl (stereo unspecified) (compound 10 µM),0.7
10,CN1CCC(c2c[nH]c3ccc(O)cc23)CC1 (compound 10 µM),0.55
11,CN1[C@@H]2CC[C@H]1C[C@@H](OC(=O)C(CO)c1ccccc1)C2 (stereo partly specified) [Atropine (sulfate monohydrate)] (compound 10 µM),-0.18
12,COC(=O)C1=CCCN(C)C1 [Arecoline (hydrobromide)] (compound 10 µM),0.44
13,CSCC[C@H](NC(=O)[C@H](Cc1ccccc1)NC(=O)CNC(=O)CNC(=O)[C@@H](N)Cc1ccc(O)cc1)C(=O)O (compound 10 µM),-0.12
14,CN1[C@@H]2CC[C@H]1C[C@@H](OC(=O)[C@H](CO)c1ccccc1)C2 [L-Hyoscyamine] (compound 10 µM),0.67
15,CCC1(c2cccc(O)c2)CCCCN(C)C1 (stereo unspecified) [Meptazinol (hydrochloride)] (compound 10 µM),0.25
16,O=C(O[C@H]1CN2CCC1CC2)N(Cc1cc(F)c(F)c(F)c1)c1cccc(F)c1 [Tarafenacin (D-tartrate)] (compound 10 µM),-1.58
17,Cc1cccc([C@H](C)c2c[nH]cn2)c1C [Dexmedetomidine (hydrochloride)] (compound 10 µM),0.38
18,CCC(COC(=O)c1cc(OC)c(OC)c(OC)c1)(c1ccccc1)N(C)C (stereo unspecified) [Trimebutine (maleate)] (compound 10 µM),1.5
19,CN1CCC2=C(C1)c1ccccc1Cc1ccccc12 [Setiptiline (maleate)] (compound 10 µM),-1.28
20,"Cc1c(C(=O)c2cccc3ccccc23)c2cccc3c2n1[C@H](CN1CCOCC1)CO3 [WIN 55,212-2 (Mesylate)] (compound 10 µM)",-0.84
21,COc1cc2c3c(c1OC)-c1ccccc1C[C@H]3N(C)CC2 [Nuciferine] (compound 10 µM),-0.74
22,CN(C)CCN(C)CCc1ccc(Cl)c(Cl)c1 [BD-1047 (dihydrobromide)] (compound 10 µM),-1.41
23,CN(C)C(=O)Oc1cc(OC(=O)N(C)C)cc(C(O)CNC(C)(C)C)c1 (stereo unspecified) [Bambuterol (hydrochloride)] (compound 10 µM),0.49
